# Shown are actives, neighbours in structure and some others; about 19% of the full set was active somewhere.
# TDP1 cell CPT – growth inhibition of DT40 Tdp1-/-;hTDP1 cells with camptothecin (screen for TDP1 inhibitors). chicken DT40 Tdp1-/-;hTDP1 cells + 20 nM CPT, ATP luminescence, 48 h. Potency, µM (series often up to 46.2 µM), inactives show at the highest dose activity change, negative = growth inhibition, actives largely listed as inhibitors. 420,000 tested, 12% active; further: potency means the concentration at half of the fitted maximal effect; nearly all actives have a fitted effect of over 55% in size
#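 Chicken DT40 Tdp1-/- cells stably complemented with human TDP1 were seeded at 400 cells/well in medium containing 20 nM camptothecin, exposed to pin-transferred compounds, and grown at 37 °C for at least 48 hr. Viability was read as ATP luminescence.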
# DT40 TDP1 no CPT – qHTS for Inhibitors of human tyrosyl-DNA phosphodiesterase 1 (TDP1): qHTS in cells in absence of CPT; DT40 Tdp1-/- hTDP1 cells, no CPT, ATP luminescence, 48 h; 420,000 tested, 15% active; Potency, µM (top dose mostly 46.2 µM), for the others: top-dose activity change, negative = growth inhibition, actives largely listed as inhibitors; further: potency means the concentration at half of the fitted maximal effect; nearly all actives have a fitted effect of over 55% in size
#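 A cellular qHTS used chicken DT40 cells lacking endogenous Tdp1 but carrying stably transfected human TDP1. Compounds were applied without camptothecin, and cell growth kinetics were judged by ATP-dependent luminescence after ≥48 hr.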
# HT1080-NT tox – kills 2HG-producing HT-1080-NT fibrosarcoma cells; HT-1080-NT fibrosarcoma viability, CellTiter-Glo ATP luminescence, 48 h; Potency, µM (top dose mostly 46.1 µM), for the others: at the top dose activity, negative = less viability, usual class: cytotoxic; 360,000 tested, 1.6% active; AID 686970;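 further: NT is the 2HG producing partner of a matched IDH1 knockdown line; potency means the concentration at half of the fitted maximal effect; 0% = DMSO-treated cells and -100% = media-only wells without cells; nearly all actives have a fitted effect of over 55% in size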
#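 Viability by CellTiter-Glo luminescence after 48 h compound exposure at 37C of HT-1080-NT cells (750/well, RPMI, 5% FBS). % activity scaled between DMSO wells and medium-only wells, then curve-fitted and categorized by curve class.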
# IL1B secr inh – inflammasome signaling inhibition, IL-1 beta readout | THP-1 LPS/ATP IL-1B secretion, AlphaLISA, 16 h; stronger effect = lower value | activity change, % at 57.5 µM | 360,000 tested, 4.7% active; in the data active means activity change below about -50%; inconclusive means mostly about -30% to -49%
#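 Secreted IL-1B measured by AlphaLISA bead assay after 16 h compound exposure of THP-1 cells; compounds (final up to 57.5 uM) added 1 h before LPS (250 ng/mL) and ATP (1.25 mM) stimulation; lower signal means less secretion.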
# HT1080 IDH1KD tx – toxicity to HT-1080 IDH1 knockdown cells (counter line). AID 686971. 360,000 tested, 2% active. Potency, µM (doses to about 46.1 µM), for the others: top-dose activity, negative = toxicity, actives largely listed as cytotoxic. HT-1080 IDH1 knockdown viability, ATP luminescence, 48 h;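 further: potency means the concentration at half of the fitted maximal effect; 0% = DMSO wells and -100% = cell-free medium wells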
#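 Cytotoxicity counter-line: IDH1KD HT-1080, 48 h, CellTiter-Glo. Curves classed by r2, magnitude and activity.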
# ELG1 repair inh – blocks ELG1-dependent DNA repair in HEK293T cells; Potency, µM (top dose mostly 46.1 µM), inactives show top-dose activity change, negative = inhibition, most hits filed as inhibitors; 330,000 tested, 2.3% active; HEK293T ELG1-luciferase reporter, luminescence, 16 h; DNA damage induced by 5-fluorouridine; AID 504467; further: potency means the concentration at half of the fitted maximal effect; nearly all actives have a fitted effect of over 55% in size
#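 Overnight (16 hr) co-exposure of 2,000 cells/well to 5-fluorouridine and compound at 37 °C preceded detection. Luciferase was quantified via ONE-Glo luminescence; loss of signal denotes inhibition.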
# Active calls of the source: *; u = inconclusive; x = no result shown. Unless noted, the call rests on the fitted dose curve; in most records, active means well fitted curve in the direction sought with a large enough effect; inconclusive means small, poorly fitted or top-dose-only effect, or another doubt; inactive means no such curve, though single readings can be large; an effect the other way counts as inactive or inconclusive. Unless noted, on the % scale 0 is the no-effect control and ±100 the full control effect.
SMILES,TDP1 cell CPT,DT40 TDP1 no CPT,HT1080-NT tox,IL1B secr inh,HT1080 IDH1KD tx,ELG1 repair inh
O=C(CN1C(=O)CCC1=O)Nc1nc(-c2ccccn2)cs1,u,-7%,-8%,-22,-1%,-16%
CCc1ccc(NC(=O)NCc2ccc3c(c2)OCO3)cc1,-2%,4%,5%,-9,-7%,17%
CC1(c2cccc(Br)c2)NC(=O)N(CC(=O)c2ccc3c(c2)OCO3)C1=O (stereo unspecified),-22%,-18%,-3%,-17,-2%,x
COc1ccc(/C(C)=N/NC(=O)CNC(=O)c2ccco2)c(OC)c1,6%,12%,4%,25,12%,3%
O=C(c1ccc(Cn2c(=O)[nH]c3ccccc3c2=O)cc1)N1CCN(c2ccccn2)CC1,u,23µM*,-4%,u,-2%,u
O=C(Nc1cccnc1)c1ccc(Oc2ccccc2)cc1,23µM*,u,u,-15,26µM*,u
COc1ccccc1N1CCN(C(CNC(=O)C(=O)NCCCN(C)C)c2cccnc2)CC1 (stereo unspecified),-11%,-6%,x,x,x,x
Cc1ccc2onc(CNC(=O)NCc3ccc(Cl)cc3)c2c1,-1%,1%,x,x,x,x
CN(C)c1ncc2nc(-c3cn(C)c4ccccc34)c(=O)n(C[C@H]3CCCO3)c2n1,4%,17%,x,x,x,x
COCCn1c(SCC(=O)c2c(C)[nH]c3ccccc23)nc2cc(C(=O)NC(C)C)ccc2c1=O,12µM*,16µM*,x,x,x,x
O=C(NC1CCN(Cc2ccccc2)CC1)c1ccccc1OCc1ccccc1,u,7.3µM*,9%,-3,-2%,-7%
O=C(N/N=C/c1ccc(O)cc1O)c1ccc(CN2C(=O)c3cccc4cccc2c34)cc1,4.6µM*,3.7µM*,u,119,u,2.9µM*
Cn1c(SCC(=O)Nc2ccc3c(c2)OCO3)nnc1C(F)(F)F,14%,-3%,-3%,4,0%,0%
COc1cc(CN2CCCC(C(=O)c3ccc4c5c(cccc35)CC4)C2)cc(OC)c1O (stereo unspecified),4.6µM*,4.6µM*,-28%,-7,-10%,-13%
COc1cc(C#N)ccc1OCC(=O)Nc1cccc(S(=O)(=O)N(C)c2ccccc2)c1,12µM*,18µM*,-17%,-1,-23%,x
CCC1CN(C(=O)NCc2ccc(F)cc2)c2cc(Cl)ccc2O1 (stereo unspecified),u,u,-5%,-62*,-17%,-1%
CCOC(=O)Cc1csc(NS(=O)(=O)c2ccc(Cl)cc2)n1,-8%,1%,1%,6,0%,-2%
CCc1ccc(NC(=O)c2ccc3nc(C(C)C)oc3c2)cc1,u,18µM*,x,x,x,x
CCOC(=O)c1noc2ncnc(NCc3ccccc3OC)c12,u,-16%,x,x,x,x
